Laboratory results taken from PubChem BioAssay AID1159580 (chemical genetic matrix, 2015).
About 2,000 (36%) of roughly 5,500 compounds were called active. Inconclusive results (about 18%) are left out. Rule as the data show it: active = normalized growth mostly below about 0.91 (no sharp cut-off); inconclusive = no clear call, values can overlap the other calls; inactive = mostly above about 0.92. Some of the results follow.

Assay: chemical genetic growth profiling, strain panel (AID 1159580);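 also: tested at 20 µM; growth read once vehicle control cultures reached saturation at 30 °C; 1 = growth at the plate median or of vehicle wells; lower values mean less growth of the strain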
Details: growth OD
[1] = S. cerevisiae deletion strains, locus YAL013W, strain DEP1, hits give low values
[2] = S. cerevisiae deletion strains, locus YBR229C, strain ROT2, hits give low values
[3] = S. cerevisiae deletion strains, locus YDL101C, strain DUN1, hits give low values
[4] = S. cerevisiae deletion strains, locus YDL134C, strain PPH21, hits give low values
[5] = S. cerevisiae deletion strains, locus YDR150W, strain NUM1, hits give low values
[6] = S. cerevisiae deletion strains, locus YEL061C, strain CIN8, hits give low values
[7] = S. cerevisiae deletion strains, locus YGR078C, strain PAC10, hits give low values
[8] = S. cerevisiae deletion strains, locus YHR030C, strain SLT2, hits give low values
[9] = S. cerevisiae deletion strains, locus YHR087W, strain rtc3, hits give low values
[10] = S. cerevisiae deletion strains, locus YJR043C, strain POL32, hits give low values
[11] = S. cerevisiae deletion strains, locus YJR075W, strain HOC1, hits give low values
[12] = S. cerevisiae deletion strains, locus YLR039C, strain RIC1, hits give low values
[13] = S. cerevisiae deletion strains, locus YLR058C, strain SHM2 (second series), hits give low values
[14] = S. cerevisiae deletion strains, locus YLR085C, strain ARP6, hits give low values
[15] = S. cerevisiae deletion strains, locus YLR262C, strain YPT6, hits give low values
[16] = S. cerevisiae deletion strains, locus YML094W, strain GIM5, hits give low values
[17] = S. cerevisiae deletion strains, locus YMR219W, strain ESC1, hits give low values
[18] = S. cerevisiae deletion strains, locus YMR263W, strain SAP30, hits give low values
[19] = S. cerevisiae deletion strains, locus YNL153C, strain GIM3, hits give low values
[20] = S. cerevisiae deletion strains, locus YNL298W, strain CLA4 (second series), hits give low values
[21] = S. cerevisiae deletion strains, locus YNL322C, strain KRE1, hits give low values
[22] = S. cerevisiae deletion strains, locus YNR030W, strain Alg12, hits give low values
[23] = S. cerevisiae deletion strains, locus YPL055C, strain LGE1, hits give low values
[24] = S. cerevisiae deletion strains, locus YPL241C, strain CIN2, hits give low values
[25] = S. cerevisiae deletion strains, locus YPR135W, strain CTF4, hits give low values

Measured: normalized growth

Cc1cc(NC(=O)C(Cl)(Cl)Cl)n(-c2ccccc2)n1
active: [12] 0.678 | [15] 0.728
inactive: [1] 0.984 | [2] 0.987 | [3] 0.995 | [4] 0.936 | [5] 0.898 | [6] 0.994 | [7] 0.984 | [8] 0.888 | [9] 0.97 | S. cerevisiae deletion strains, locus YJL187C, strain SWE1, hits give low values 0.979 | [10] 0.987 | [11] 1 | [13] 0.985 | [14] 0.948 | [16] 1.02 | [17] 0.991 | [18] 0.982 | S. cerevisiae deletion strains, locus YMR307W, strain GAS1, hits give low values 1.02 | S. cerevisiae deletion strains, locus YNL128W, strain TEP1, hits give low values 0.975 | [19] 1 | [20] 0.978 | [21] 0.97 | [22] 0.974 | S. cerevisiae deletion strains, locus YOL006C, strain TOP1, hits give low values 0.864 | [23] 1.04 | [24] 1 | [25] 0.838 | S. cerevisiae strains, strain wild type, hits give low values 0.96

CC(=O)Nc1cccc(-n2nnc(SCc3ccccc3)n2)c1
inactive: [1] 1.02 | [2] 1.01 | S. cerevisiae deletion strains, locus YCL061C, strain MRC1, hits give low values 1.03 | [3] 0.995 | [4] 0.988 | [5] 1.03 | [6] 1 | [7] 1.02 | S. cerevisiae deletion strains, locus YGR229C, strain SMI1, hits give low values 0.986 | [8] 1.06 | [9] 0.988 | [10] 1.02 | [11] 1.03 | [12] 0.976 | [13] 0.997 | [14] 0.949 | [15] 1.1 | [16] 0.982 | [17] 0.993 | [18] 1.01 | [19] 1.02 | [20] 1.01 | [21] 1.01 | [22] 1.01 | [23] 0.968 | [24] 0.958 | [25] 1.08

O=C(Nc1c(Br)c(C2CC2)nn1-c1ccccc1)C(Cl)(Cl)Cl
inactive: S. cerevisiae deletion strains, locus YAR019C, strain CDC15, hits give low values 0.92 | S. cerevisiae deletion strains, locus YBL105C, strain PKC1, hits give low values 0.913 | S. cerevisiae deletion strains, locus YBR135W, strain CKS1, hits give low values 0.914 | S. cerevisiae deletion strains, locus YBR136W, strain MEC1, hits give low values 0.923 | S. cerevisiae deletion strains, locus YBR160W, strain CDC28, hits give low values 0.92 | S. cerevisiae deletion strains, locus YDL017W, strain CDC7, hits give low values 0.929 | S. cerevisiae deletion strains, locus YDL028C, strain MPS1, hits give low values 0.93 | [3] 0.927 | S. cerevisiae deletion strains, locus YDL108W, strain KIN28, hits give low values 0.925 | S. cerevisiae deletion strains, locus YDL132W, strain cdc53, hits give low values 0.917 | S. cerevisiae deletion strains, locus YDL214C, strain PRR2, hits give low values 0.897 | S. cerevisiae deletion strains, locus YDR052C, strain DBF4, hits give low values 0.918 | S. cerevisiae deletion strains, locus YDR054C, strain cdc34, hits give low values 0.921 | S. cerevisiae deletion strains, locus YDR226W, strain ADK1, hits give low values 0.909 | S. cerevisiae deletion strains, locus YDR477W, strain SNF1, hits give low values 0.826 | S. cerevisiae deletion strains, locus YER123W, strain YCK3, hits give low values 0.769 | S. cerevisiae deletion strains, locus YER133W, strain GLC7, hits give low values 0.802 | S. cerevisiae deletion strains, locus YFL009W, strain cdc4, hits give low values 0.92 | S. cerevisiae deletion strains, locus YFL029C, strain CAK1, hits give low values 0.92 | S. cerevisiae deletion strains, locus YFR003C, strain YPI1, hits give low values 0.922 | S. cerevisiae deletion strains, locus YFR019W, strain FAB1, hits give low values 0.932 | S. cerevisiae deletion strains, locus YFR028C, strain CDC14, hits give low values 0.908 | S. cerevisiae deletion strains, locus YGR040W, strain KSS1, hits give low values 0.784 | S. cerevisiae deletion strains, locus YGR052W, strain FMP48, hits give low values 0.856 | S. cerevisiae deletion strains, locus YGR092W, strain DBF2, hits give low values 0.693 | [8] 0.896 | S. cerevisiae deletion strains, locus YHR079C, strain IRE1, hits give low values 0.919 | S. cerevisiae deletion strains, locus YHR082C, strain KSP1, hits give low values 0.919 | S. cerevisiae deletion strains, locus YHR205W, strain SCH9, hits give low values 0.821 | S. cerevisiae deletion strains, locus YIL147C, strain SLN1, hits give low values 0.932 | S. cerevisiae deletion strains, locus YJL095W, strain BCK1, hits give low values 0.824 | S. cerevisiae deletion strains, locus YJL128C, strain PBS2, hits give low values 0.908 | S. cerevisiae deletion strains, locus YJL157C, strain FAR1, hits give low values 0.904 | S. cerevisiae deletion strains, locus YJR016C, strain ILV3, hits give low values 0.929 | S. cerevisiae deletion strains, locus YJR066W, strain TOR1 (second series), hits give low values 0.832 | S. cerevisiae deletion strains, locus YJR066W, strain TOR1, hits give low values 0.86 | S. cerevisiae deletion strains, locus YKL067W, strain YNK1, hits give low values 0.897 | S. cerevisiae deletion strains, locus YKL101W, strain HSL1, hits give low values 0.882 | S. cerevisiae deletion strains, locus YKL193C, strain SDS22, hits give low values 0.921 | S. cerevisiae deletion strains, locus YKL203C, strain TOR2, hits give low values 0.879 | S. cerevisiae deletion strains, locus YLR133W, strain CKI1, hits give low values 0.871 | S. cerevisiae deletion strains, locus YLR403W, strain SFP1, hits give low values 0.714 | S. cerevisiae deletion strains, locus YML070W, strain DAK1, hits give low values 0.901 | S. cerevisiae deletion strains, locus YMR001C, strain CDC5, hits give low values 0.922 | S. cerevisiae deletion strains, locus YMR205C, strain PFK2 (second series), hits give low values 0.883 | S. cerevisiae deletion strains, locus YMR277W, strain FCP1, hits give low values 0.915 | S. cerevisiae deletion strains, locus YNL006W, strain LST8, hits give low values 0.921 | S. cerevisiae deletion strains, locus YNL020C, strain ARK1, hits give low values 0.878 | S. cerevisiae deletion strains, locus YNL161W, strain CBK1, hits give low values 0.925 | S. cerevisiae deletion strains, locus YNL183C, strain NPR1, hits give low values 0.864 | S. cerevisiae deletion strains, locus YNL207W, strain RIO2, hits give low values 0.928 | S. cerevisiae deletion strains, locus YNL222W, strain SSU72, hits give low values 0.928 | S. cerevisiae deletion strains, locus YNL307C, strain MCK1 (second series), hits give low values 0.812 | S. cerevisiae deletion strains, locus YOL078W, strain AVO1, hits give low values 0.912 | S. cerevisiae deletion strains, locus YOL136C, strain PFK27, hits give low values 0.895 | S. cerevisiae deletion strains, locus YOR061W, strain CKA2, hits give low values 0.872 | S. cerevisiae deletion strains, locus YOR119C, strain RIO1, hits give low values 0.822 | S. cerevisiae deletion strains, locus YOR231W, strain MKK1, hits give low values 0.898 | S. cerevisiae deletion strains, locus YOR329C, strain SCD5, hits give low values 0.925 | S. cerevisiae deletion strains, locus YPL031C, strain PHO85, hits give low values 0.814 | S. cerevisiae deletion strains, locus YPL153C, strain RAD53, hits give low values 0.82 | S. cerevisiae deletion strains, locus YPL204W, strain HRR25, hits give low values 0.735 | S. cerevisiae deletion strains, locus YPL209C, strain IPL1, hits give low values 0.922 | S. cerevisiae deletion strains, locus YPL256C, strain CLN2, hits give low values 0.961 | S. cerevisiae deletion strains, locus YPR025C, strain CCL1, hits give low values 0.923 | S. cerevisiae deletion strains, locus YPR106W, strain ISR1, hits give low values 0.935 | S. cerevisiae deletion strains, locus YPR111W, strain DBF20, hits give low values 0.925 | S. cerevisiae deletion strains, strain NNK1, hits give low values 0.944 | S. cerevisiae deletion strains, strain TSCII, hits give low values 0.92
active: S. cerevisiae deletion strains, locus YKL048C, strain ELM1, hits give low values 0.802 | S. cerevisiae deletion strains, locus YLR113W, strain HOG1, hits give low values 0.858

CN(C)CC[C@@H](c1ccc(Cl)cc1)c1ccccn1
inactive: S. cerevisiae deletion strains, locus YAL040C, strain CLN3, hits give low values 1 | S. cerevisiae deletion strains, locus YDR363W, strain ESC2, hits give low values 1 | S. cerevisiae deletion strains, locus YER002W, strain NOP16, hits give low values 0.998 | [7] 1.01 | S. cerevisiae deletion strains, locus YNL175C, strain NOP13, hits give low values 1.01 | S. cerevisiae deletion strains, locus YNL197C, strain WHI3, hits give low values 1 | S. cerevisiae deletion strains, locus YNL224C, strain SQS1, hits give low values 0.999 | S. cerevisiae deletion strains, locus YOR083W, strain WHI5 (second series), hits give low values 1.01 | [23] 1.01
